Data taken from the supplement of paper PMC11732987, “Enantioselective OTUD7B fragment discovery through chemoproteomics screening and high-throughput optimisation” (Communications Chemistry, 2025).

Assays:
Test in all cases: log2 ratio of Biotin-Ahx-Ub-VS probe labelling (fragment/DMSO); higher = less target engagement (more negative = stronger competition), active = hit call of the paper (q ≤ 0.05, log2 ratio ≤ -1)
Details in all cases: compound concentration: 200 uM; treatment time: 3 h
USP34 = USP34 (UniProt Q70CQ2)
Procedure, shortened: (§1)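 Each value is an average log2 ratio of fragment to vehicle, tested by unpaired t-test. The underlying Spectronaut label-free quantities were global-median-normalised, and only proteins with ≥2 unique peptides were included. Triplicate HEK293T lysate samples (495 µg) were exposed to fragment at 200 µM or vehicle for 3 h, then to Biotin-Ahx-Ub-VS at 0.5 µM final for 1 h, before NeutrAvidin enrichment of labelled DUBs, LysC and trypsin digestion, and diaPASEF LC-MS/MS.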

USP36 = biological target: T1, USP36 (UniProt Q9P275)
T1 sequence (whole entry): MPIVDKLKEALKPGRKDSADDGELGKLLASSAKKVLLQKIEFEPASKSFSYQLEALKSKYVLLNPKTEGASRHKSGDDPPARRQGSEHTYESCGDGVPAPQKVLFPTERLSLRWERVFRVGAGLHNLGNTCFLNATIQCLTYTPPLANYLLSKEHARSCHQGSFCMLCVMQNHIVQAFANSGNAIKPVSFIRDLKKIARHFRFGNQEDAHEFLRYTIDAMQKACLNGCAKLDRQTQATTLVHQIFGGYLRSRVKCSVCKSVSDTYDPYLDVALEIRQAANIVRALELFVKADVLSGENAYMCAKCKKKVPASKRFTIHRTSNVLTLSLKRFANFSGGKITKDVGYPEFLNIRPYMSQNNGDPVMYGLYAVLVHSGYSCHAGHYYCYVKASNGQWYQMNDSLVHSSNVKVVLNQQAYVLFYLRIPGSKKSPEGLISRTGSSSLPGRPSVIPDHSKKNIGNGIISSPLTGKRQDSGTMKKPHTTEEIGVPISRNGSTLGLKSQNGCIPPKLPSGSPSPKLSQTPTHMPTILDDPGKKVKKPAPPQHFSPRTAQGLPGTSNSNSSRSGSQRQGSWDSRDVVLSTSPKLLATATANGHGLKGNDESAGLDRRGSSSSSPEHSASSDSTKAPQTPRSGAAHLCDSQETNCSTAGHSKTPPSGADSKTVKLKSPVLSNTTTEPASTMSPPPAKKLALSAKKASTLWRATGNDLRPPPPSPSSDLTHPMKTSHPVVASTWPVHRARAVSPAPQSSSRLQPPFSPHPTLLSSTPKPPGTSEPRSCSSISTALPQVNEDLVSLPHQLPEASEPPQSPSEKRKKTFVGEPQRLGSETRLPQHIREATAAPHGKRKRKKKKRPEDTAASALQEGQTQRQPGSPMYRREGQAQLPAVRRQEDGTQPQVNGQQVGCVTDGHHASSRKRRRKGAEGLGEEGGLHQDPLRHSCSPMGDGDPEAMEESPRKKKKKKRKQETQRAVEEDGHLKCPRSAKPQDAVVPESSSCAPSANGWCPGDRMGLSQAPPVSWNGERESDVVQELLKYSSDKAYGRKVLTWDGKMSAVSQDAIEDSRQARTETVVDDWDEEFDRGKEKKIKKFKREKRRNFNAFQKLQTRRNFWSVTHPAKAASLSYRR
Procedure, shortened: as §1

USP38 = biological target: T2, USP38 (UniProt Q8NB14)
T2 sequence (whole entry): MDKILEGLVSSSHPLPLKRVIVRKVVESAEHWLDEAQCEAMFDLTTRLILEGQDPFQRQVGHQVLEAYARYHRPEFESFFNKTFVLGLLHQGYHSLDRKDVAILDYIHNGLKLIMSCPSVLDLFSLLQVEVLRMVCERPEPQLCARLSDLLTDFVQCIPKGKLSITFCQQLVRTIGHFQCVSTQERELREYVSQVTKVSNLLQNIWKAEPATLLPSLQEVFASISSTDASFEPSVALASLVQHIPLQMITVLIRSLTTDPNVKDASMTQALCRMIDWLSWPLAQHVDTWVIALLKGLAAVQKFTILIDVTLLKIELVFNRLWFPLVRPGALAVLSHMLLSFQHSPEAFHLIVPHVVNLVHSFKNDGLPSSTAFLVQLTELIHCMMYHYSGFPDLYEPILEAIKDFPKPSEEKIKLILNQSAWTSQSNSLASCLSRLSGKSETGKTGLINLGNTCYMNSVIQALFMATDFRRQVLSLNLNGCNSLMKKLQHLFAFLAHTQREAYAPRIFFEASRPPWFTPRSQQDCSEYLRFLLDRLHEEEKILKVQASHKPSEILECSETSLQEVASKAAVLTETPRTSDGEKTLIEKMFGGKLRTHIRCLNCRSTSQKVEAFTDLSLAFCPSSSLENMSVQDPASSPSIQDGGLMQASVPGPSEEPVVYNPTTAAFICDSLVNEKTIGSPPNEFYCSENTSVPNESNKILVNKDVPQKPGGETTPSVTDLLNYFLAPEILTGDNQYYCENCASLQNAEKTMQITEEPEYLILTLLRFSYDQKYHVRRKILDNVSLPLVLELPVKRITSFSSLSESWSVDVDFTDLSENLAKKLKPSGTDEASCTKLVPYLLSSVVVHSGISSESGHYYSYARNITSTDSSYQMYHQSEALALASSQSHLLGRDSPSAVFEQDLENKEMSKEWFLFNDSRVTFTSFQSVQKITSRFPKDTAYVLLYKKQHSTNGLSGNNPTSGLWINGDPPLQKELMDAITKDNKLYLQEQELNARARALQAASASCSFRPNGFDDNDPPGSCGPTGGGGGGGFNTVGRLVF
Procedure, shortened: as §1

USP39 = biological target: T3, USP39 (UniProt Q53GS9)
T3 sequence (whole entry): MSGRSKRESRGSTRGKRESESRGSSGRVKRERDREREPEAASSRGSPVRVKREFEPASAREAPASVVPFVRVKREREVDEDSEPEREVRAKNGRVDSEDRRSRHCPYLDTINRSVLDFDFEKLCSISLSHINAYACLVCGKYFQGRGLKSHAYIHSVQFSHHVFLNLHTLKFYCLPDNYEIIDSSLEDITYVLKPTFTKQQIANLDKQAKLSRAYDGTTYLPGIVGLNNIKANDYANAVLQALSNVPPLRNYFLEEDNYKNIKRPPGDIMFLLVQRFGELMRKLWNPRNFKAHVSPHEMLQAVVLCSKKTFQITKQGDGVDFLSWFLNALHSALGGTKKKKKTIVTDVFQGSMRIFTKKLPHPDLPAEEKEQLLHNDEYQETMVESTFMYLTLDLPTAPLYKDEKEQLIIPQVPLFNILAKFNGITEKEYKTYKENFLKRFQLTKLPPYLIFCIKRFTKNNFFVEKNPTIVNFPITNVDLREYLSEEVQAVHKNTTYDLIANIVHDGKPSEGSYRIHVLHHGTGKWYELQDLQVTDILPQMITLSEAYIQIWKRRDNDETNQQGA
Procedure, shortened: as §1

USP4 = biological target: T4, USP4 (UniProt Q13107)
T4 sequence (whole entry): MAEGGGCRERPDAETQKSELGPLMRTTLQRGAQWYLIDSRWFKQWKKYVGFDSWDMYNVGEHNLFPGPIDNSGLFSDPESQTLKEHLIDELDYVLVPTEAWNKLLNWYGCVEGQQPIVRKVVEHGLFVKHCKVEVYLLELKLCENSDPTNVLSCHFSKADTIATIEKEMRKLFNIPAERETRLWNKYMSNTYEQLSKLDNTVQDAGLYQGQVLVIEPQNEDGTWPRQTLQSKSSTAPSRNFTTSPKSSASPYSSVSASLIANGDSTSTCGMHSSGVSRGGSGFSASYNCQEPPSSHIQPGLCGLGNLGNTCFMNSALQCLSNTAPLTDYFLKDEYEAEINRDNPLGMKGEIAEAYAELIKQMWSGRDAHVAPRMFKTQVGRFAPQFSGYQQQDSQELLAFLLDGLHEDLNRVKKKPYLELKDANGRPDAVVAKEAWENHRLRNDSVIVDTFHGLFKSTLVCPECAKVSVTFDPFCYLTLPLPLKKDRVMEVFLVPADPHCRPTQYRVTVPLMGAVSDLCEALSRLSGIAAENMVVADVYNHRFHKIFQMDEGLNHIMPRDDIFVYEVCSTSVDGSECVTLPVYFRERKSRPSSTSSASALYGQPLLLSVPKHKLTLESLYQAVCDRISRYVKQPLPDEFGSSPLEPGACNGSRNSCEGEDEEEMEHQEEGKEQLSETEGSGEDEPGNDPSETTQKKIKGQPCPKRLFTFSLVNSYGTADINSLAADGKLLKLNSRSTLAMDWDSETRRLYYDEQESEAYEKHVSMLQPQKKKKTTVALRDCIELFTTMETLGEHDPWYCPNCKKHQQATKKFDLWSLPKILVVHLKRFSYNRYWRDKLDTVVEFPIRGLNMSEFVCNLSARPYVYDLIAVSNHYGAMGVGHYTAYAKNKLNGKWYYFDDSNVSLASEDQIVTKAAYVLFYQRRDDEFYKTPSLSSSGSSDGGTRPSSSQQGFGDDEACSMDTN
Procedure, shortened: as §1

Measured: log2 ratio of Biotin-Ahx-Ub-VS probe labelling

USP34, sequence (Q70CQ2 whole entry, the tested form may be a part): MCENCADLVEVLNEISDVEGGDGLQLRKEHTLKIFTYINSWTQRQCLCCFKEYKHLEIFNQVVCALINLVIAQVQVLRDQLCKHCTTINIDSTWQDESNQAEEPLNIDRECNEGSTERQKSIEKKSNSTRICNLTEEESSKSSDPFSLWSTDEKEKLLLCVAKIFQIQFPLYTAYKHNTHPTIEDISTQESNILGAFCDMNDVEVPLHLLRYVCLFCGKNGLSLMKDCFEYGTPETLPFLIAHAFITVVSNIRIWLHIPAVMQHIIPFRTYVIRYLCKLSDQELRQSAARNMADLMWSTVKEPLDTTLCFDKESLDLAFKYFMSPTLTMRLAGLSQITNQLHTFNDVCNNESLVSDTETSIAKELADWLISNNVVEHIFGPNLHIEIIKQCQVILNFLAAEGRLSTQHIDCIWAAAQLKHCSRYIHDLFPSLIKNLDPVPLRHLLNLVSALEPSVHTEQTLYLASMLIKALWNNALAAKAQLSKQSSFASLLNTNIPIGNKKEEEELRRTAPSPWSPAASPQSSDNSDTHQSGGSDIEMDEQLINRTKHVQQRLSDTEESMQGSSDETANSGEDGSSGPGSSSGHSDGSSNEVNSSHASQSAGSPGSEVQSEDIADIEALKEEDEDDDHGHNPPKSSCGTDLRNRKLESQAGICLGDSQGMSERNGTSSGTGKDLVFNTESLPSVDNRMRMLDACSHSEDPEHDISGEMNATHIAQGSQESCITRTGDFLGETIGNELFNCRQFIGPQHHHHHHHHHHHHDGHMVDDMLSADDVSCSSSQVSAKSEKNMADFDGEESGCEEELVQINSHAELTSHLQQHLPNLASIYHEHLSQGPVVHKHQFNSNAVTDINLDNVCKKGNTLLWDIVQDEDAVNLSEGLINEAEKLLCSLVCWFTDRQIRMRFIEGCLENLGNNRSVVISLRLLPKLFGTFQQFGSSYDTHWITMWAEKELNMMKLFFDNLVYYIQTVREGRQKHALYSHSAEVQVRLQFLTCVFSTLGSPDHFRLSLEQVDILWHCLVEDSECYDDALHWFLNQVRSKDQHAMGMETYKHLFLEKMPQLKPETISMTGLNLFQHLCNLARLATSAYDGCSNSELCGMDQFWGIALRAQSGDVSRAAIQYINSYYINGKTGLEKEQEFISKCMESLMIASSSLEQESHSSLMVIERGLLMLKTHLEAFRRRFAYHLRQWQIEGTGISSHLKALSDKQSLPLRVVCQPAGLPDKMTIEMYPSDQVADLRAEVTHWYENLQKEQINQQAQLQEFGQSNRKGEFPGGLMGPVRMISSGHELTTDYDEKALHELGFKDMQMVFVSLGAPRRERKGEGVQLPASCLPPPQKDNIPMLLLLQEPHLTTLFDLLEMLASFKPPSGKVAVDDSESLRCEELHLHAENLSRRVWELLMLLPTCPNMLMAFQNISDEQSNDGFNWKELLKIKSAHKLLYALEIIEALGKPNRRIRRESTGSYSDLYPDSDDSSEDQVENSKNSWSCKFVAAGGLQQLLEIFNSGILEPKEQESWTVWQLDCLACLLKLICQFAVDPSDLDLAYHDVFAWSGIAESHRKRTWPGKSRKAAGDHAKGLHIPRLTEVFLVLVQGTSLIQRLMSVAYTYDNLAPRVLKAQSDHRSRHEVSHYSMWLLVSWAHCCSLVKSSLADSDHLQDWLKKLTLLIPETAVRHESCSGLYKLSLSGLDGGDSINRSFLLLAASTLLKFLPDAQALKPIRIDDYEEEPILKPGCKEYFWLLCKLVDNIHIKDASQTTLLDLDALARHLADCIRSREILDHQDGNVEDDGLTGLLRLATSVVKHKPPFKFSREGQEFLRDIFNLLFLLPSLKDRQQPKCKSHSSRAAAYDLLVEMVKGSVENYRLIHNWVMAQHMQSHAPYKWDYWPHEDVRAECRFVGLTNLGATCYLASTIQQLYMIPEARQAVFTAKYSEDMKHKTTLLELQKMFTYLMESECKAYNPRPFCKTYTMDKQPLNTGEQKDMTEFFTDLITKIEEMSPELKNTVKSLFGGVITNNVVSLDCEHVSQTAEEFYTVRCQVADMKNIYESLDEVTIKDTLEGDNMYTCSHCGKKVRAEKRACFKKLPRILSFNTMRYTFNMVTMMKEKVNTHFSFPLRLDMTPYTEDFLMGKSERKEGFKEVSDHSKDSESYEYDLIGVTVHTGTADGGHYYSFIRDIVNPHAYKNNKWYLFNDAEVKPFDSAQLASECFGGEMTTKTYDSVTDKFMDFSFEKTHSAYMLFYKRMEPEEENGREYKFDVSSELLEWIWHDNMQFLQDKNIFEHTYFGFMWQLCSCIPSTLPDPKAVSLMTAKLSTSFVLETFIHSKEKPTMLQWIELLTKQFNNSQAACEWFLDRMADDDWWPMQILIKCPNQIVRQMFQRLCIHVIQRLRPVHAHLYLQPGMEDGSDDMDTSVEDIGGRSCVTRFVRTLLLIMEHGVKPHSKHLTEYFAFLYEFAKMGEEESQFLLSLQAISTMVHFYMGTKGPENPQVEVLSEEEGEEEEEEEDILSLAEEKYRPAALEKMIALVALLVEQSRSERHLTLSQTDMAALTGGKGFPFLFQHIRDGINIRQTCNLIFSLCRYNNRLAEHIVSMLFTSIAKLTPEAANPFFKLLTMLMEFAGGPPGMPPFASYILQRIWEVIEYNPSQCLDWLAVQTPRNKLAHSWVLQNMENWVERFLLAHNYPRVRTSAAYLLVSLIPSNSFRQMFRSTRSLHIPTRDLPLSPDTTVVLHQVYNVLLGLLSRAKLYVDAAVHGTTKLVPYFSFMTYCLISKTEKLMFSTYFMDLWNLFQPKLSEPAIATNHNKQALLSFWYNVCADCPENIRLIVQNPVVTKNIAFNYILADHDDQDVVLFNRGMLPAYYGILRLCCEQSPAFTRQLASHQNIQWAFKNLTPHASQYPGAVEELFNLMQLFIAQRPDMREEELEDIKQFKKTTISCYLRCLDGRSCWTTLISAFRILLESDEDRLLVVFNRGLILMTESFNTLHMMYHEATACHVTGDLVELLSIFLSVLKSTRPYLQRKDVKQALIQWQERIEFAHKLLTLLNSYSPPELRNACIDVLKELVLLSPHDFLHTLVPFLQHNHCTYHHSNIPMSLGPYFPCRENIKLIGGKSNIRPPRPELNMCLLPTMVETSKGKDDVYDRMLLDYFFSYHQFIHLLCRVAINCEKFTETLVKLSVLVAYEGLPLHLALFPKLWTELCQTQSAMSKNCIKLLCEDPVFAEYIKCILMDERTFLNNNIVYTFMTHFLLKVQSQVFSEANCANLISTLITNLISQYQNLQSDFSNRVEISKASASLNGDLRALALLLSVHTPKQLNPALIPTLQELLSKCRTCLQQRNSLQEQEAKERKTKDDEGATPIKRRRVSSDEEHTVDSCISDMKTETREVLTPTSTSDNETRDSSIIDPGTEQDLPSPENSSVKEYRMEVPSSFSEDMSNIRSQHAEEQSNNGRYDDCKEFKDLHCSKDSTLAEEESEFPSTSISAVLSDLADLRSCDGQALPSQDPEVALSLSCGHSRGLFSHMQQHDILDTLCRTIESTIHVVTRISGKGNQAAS

Cc1ccc(CC(NC(=O)CCl)c2ccccn2)cc1.Cl (stereo not given)
inactive: USP34 -0.162 | USP36 0.13 | USP38 -0.114 | USP39 -0.181 | USP4 0.169
